Assay results from the supplement of paper PMC11732987, “Enantioselective OTUD7B fragment discovery through chemoproteomics screening and high-throughput optimisation” (Communications Chemistry, 2025).

Legend:
Assay in all cases: log2 ratio of Biotin-Ahx-Ub-VS probe labelling (fragment/DMSO); higher = less target engagement (more negative = stronger competition), active = hit call of the paper (q ≤ 0.05, log2 ratio ≤ -1)
Settings in all cases: compound concentration: 200 uM; treatment time: 3 h
[1] = target: USP9X (UniProt Q93008)
Summary of the method: (§1)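 Using Biotin-Ahx-Ub-VS at 0.5 µM final for 1 h, DUBs were labelled in HEK293T lysate (495 µg per sample) that had first been treated in triplicate with fragment at 200 µM or vehicle for 3 h. NeutrAvidin enrichment, LysC and trypsin digestion and diaPASEF LC-MS/MS followed. Spectronaut label-free quantities were global-median-normalised. Values are average log2 fragment/vehicle ratios by unpaired t-test, using proteins with ≥2 unique peptides.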

[2] = target: UniProt O00487
Summary of the method: as §1

[3] = target: UniProt O00507
Summary of the method: as §1

[4] = target: UniProt P51784
Summary of the method: as §1

[5] = target: T1, UniProt Q5T2D3
T1 sequence (whole entry): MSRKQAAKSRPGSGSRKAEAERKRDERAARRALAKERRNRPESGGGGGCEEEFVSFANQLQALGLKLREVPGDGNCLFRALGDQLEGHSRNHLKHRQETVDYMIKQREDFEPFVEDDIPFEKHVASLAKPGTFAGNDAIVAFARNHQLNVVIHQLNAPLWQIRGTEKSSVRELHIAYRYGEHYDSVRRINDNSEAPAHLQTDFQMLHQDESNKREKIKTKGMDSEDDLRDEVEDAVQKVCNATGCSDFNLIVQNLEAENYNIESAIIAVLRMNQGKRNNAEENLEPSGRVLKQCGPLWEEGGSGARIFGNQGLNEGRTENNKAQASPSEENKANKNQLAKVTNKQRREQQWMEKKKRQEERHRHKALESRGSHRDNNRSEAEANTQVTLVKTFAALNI
Summary of the method: as §1

[6] = target: T2, UniProt Q8TE49
T2 sequence (whole entry): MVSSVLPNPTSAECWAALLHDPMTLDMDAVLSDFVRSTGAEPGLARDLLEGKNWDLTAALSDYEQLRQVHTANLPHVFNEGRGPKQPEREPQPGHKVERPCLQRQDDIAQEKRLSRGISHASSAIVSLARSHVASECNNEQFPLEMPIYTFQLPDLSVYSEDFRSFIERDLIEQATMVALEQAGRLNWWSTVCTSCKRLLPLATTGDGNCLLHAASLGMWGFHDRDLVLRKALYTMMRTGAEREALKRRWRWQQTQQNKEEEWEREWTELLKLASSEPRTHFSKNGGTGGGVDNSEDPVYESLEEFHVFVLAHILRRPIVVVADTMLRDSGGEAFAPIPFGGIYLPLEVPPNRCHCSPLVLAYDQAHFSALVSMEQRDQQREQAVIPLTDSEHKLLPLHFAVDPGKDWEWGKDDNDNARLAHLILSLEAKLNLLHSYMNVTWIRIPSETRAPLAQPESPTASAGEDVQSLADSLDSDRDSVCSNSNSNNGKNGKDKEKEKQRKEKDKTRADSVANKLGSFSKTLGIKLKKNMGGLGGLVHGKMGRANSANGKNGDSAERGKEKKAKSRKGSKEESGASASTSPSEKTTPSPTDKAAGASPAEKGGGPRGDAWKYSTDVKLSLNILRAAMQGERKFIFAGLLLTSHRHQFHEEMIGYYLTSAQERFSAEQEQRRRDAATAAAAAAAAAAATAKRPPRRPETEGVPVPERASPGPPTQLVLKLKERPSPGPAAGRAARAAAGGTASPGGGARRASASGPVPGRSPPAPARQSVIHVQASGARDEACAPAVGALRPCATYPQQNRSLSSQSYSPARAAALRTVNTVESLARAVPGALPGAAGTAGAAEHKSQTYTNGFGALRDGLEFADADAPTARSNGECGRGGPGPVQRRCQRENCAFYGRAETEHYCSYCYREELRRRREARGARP
Summary of the method: as §1

[7] = target: T3, UniProt Q9P2H5
T3 sequence (whole entry): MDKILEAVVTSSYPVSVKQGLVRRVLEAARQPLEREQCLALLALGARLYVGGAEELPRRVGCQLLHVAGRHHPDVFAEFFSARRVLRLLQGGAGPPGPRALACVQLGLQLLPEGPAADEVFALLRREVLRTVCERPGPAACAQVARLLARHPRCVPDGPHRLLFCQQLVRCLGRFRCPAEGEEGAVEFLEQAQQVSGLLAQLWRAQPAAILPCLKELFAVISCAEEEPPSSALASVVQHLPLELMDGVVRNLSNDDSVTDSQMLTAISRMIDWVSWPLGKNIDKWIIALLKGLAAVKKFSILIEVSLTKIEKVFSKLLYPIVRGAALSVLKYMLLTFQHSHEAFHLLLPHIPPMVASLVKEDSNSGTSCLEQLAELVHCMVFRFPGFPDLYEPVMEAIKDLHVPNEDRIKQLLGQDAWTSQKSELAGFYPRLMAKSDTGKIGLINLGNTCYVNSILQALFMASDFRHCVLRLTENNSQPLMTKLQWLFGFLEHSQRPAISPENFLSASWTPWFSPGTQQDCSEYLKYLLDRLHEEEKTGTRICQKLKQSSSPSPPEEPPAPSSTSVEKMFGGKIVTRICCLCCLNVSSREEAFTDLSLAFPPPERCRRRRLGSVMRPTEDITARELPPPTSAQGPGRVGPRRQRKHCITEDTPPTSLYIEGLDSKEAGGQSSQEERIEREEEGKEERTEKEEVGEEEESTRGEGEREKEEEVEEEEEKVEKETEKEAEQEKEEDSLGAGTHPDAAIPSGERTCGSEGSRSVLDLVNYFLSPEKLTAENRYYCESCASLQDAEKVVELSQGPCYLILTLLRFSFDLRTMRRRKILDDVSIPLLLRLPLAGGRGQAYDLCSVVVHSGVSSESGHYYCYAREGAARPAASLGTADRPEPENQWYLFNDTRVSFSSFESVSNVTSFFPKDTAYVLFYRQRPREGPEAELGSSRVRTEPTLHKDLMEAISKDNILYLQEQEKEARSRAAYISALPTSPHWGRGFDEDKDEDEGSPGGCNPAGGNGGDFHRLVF
Summary of the method: as §1

[8] = target: T4, UniProt Q9UGI0
T4 sequence (whole entry): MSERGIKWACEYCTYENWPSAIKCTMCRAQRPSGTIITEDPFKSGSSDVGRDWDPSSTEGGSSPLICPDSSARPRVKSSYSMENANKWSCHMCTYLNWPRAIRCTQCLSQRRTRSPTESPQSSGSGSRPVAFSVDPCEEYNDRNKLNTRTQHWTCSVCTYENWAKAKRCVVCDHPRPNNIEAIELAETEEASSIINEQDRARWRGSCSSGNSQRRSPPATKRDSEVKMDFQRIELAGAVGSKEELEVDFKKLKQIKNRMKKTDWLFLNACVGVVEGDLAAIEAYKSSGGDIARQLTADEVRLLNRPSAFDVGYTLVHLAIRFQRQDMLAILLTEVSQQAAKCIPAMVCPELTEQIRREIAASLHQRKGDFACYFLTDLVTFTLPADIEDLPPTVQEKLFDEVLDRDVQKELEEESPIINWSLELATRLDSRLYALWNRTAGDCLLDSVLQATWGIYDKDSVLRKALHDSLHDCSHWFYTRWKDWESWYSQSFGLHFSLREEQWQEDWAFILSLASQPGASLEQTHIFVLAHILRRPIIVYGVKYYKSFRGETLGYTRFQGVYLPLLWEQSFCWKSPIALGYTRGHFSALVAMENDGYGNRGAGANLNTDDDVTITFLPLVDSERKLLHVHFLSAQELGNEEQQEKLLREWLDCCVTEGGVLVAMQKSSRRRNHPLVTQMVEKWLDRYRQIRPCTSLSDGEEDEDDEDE
Summary of the method: as §1

[9] = target: T5, YOD1 (UniProt Q5VVQ6)
T5 sequence (whole entry): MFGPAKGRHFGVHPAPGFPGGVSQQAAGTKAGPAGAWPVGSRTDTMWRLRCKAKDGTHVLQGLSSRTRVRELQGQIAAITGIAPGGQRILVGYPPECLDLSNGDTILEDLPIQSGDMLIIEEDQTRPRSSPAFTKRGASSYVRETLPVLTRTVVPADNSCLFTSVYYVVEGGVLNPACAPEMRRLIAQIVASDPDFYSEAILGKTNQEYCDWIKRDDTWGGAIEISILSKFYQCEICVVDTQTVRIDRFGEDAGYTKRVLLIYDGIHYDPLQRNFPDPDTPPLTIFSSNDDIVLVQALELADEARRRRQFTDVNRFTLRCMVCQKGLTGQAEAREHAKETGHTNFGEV
Summary of the method: as §1

Measured: log2 ratio of Biotin-Ahx-Ub-VS probe labelling

Chain of UniProt P51784 (P51784 whole entry): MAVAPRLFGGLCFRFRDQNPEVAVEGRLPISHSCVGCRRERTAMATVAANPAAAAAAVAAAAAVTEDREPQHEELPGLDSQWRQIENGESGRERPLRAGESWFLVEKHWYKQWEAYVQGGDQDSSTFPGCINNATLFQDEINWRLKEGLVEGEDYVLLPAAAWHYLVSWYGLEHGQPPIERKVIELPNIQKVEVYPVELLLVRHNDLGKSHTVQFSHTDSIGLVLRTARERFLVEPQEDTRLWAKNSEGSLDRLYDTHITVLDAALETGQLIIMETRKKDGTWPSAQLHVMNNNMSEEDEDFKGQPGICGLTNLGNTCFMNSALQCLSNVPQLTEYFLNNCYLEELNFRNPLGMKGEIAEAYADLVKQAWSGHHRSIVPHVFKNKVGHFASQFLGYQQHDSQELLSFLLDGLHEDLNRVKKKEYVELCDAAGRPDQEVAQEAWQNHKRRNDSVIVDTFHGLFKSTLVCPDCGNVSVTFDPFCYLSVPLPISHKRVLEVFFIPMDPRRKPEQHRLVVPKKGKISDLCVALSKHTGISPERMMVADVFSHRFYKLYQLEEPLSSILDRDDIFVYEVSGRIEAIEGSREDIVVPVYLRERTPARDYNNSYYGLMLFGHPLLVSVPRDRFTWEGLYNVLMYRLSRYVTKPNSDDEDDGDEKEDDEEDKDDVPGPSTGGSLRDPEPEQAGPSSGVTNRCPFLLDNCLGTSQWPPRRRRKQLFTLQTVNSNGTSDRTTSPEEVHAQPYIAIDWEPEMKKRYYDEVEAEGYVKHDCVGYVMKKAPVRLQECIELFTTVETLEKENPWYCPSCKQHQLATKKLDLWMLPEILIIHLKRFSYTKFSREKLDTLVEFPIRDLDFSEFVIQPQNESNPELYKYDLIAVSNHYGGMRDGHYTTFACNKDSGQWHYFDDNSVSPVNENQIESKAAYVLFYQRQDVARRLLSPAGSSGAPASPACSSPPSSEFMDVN
Chain of UniProt O00507 (O00507 whole entry): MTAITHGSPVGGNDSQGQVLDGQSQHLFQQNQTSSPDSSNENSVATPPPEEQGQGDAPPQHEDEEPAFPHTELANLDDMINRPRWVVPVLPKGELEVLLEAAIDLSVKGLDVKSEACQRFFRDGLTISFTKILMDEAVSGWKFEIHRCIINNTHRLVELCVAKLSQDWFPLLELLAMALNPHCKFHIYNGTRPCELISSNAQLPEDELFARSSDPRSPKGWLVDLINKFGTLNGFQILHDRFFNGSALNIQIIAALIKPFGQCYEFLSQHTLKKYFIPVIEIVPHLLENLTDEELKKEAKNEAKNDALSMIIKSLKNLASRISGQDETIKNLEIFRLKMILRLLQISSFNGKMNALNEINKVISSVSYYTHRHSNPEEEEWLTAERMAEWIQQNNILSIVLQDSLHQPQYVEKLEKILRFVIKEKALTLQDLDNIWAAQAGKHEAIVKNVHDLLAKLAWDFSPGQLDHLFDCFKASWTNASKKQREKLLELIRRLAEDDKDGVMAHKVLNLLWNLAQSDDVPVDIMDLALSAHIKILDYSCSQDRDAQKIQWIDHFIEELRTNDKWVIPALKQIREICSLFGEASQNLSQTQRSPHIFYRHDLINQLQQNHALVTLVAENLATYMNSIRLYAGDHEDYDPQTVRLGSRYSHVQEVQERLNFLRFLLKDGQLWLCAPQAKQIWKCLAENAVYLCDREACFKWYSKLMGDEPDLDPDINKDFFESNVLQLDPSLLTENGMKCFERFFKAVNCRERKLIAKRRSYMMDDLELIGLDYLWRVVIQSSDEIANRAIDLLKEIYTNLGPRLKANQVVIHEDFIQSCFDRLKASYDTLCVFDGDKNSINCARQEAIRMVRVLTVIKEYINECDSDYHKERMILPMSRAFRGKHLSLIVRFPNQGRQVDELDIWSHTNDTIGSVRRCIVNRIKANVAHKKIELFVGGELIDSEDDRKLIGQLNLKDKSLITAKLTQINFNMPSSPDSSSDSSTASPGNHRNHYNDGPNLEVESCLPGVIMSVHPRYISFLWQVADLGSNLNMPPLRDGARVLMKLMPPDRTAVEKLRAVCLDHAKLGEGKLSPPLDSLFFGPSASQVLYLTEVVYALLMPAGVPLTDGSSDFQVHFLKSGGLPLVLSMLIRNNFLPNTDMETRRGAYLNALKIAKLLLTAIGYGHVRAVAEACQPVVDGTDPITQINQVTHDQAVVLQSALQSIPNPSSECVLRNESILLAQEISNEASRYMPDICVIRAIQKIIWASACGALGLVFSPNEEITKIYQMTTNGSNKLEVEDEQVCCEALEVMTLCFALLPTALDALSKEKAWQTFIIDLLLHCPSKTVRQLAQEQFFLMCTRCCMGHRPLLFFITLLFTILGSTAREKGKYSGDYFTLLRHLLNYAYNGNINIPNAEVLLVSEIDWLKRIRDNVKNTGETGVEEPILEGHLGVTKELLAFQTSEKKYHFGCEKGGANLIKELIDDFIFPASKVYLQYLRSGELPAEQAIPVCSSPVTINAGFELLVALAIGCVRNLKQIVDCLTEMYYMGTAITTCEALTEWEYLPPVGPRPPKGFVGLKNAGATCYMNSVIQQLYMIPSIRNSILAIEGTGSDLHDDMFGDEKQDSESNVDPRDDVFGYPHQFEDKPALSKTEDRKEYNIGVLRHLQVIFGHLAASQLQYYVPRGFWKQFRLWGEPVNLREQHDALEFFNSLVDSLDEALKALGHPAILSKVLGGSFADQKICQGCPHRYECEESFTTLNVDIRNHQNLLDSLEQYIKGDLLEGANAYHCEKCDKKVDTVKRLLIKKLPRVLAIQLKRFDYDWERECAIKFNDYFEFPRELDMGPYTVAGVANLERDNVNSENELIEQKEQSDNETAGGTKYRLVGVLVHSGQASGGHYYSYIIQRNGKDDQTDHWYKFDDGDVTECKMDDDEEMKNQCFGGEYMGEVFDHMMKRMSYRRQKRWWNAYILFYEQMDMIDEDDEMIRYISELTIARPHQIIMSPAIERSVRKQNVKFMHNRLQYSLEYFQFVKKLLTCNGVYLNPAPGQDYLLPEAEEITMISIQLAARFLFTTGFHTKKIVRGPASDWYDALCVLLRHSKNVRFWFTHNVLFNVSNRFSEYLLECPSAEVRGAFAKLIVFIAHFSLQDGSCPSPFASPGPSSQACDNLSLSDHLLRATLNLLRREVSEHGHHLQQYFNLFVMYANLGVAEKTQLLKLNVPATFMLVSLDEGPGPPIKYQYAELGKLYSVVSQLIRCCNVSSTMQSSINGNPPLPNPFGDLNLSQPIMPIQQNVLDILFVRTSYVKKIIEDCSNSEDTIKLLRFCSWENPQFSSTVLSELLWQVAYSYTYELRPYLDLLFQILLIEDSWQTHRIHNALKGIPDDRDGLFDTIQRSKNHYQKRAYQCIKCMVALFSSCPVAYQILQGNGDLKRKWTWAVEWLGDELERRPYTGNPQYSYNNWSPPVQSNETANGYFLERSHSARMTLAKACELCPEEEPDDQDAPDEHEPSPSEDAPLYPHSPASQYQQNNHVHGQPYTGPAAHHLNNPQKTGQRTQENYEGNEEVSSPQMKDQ
Chain of UniProt O00487 (O00487 whole entry): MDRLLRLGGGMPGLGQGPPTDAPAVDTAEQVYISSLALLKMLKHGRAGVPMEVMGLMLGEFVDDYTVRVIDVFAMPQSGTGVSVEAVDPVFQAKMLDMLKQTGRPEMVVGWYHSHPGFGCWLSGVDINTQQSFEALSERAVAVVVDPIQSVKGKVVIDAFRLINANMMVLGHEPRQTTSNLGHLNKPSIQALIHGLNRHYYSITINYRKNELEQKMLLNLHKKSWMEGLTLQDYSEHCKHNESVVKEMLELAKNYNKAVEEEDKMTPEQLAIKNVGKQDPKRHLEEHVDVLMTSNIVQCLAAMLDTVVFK

O=C(CCl)N1CCC(OCc2ccccc2F)CC1
inactive: [1] -0.0279 | [2] 0.075 | [3] -0.226 | [4] 0.146 | [5] -0.173 | [6] -0.355 | [7] 0.097 | [8] -0.394 | [9] 0.135
